JMJD2A Tudor: blocks the human JMJD2A Tudor domain | AlphaScreen JMJD2A-Tudor / H3K4me3 peptide binding | Potency, µM (top dose mostly 114 µM), inactives show at the highest dose activity change, negative = inhibition, most hits filed as inhibitors | actives 4.4% (n = 390,000); further: on the % scale 0 is the no-effect control and ±100 the full control effect; nearly all actives have a fitted effect of over 50% in size
HP1b binding inh: inhibitors of HP1-beta chromodomain binding to methylated histone tails | Potency, µM (doses to about 114 µM), for inactives: top-dose activity change, negative = inhibition, actives largely listed as inhibitors | AlphaScreen HP1-beta / biotin-H3K9me3 peptide binding | P83916 | actives 0.56% (n = 390,000); further: nearly all actives have a fitted effect of over 70% in size
Target sequence (P83916 whole entry, looked up): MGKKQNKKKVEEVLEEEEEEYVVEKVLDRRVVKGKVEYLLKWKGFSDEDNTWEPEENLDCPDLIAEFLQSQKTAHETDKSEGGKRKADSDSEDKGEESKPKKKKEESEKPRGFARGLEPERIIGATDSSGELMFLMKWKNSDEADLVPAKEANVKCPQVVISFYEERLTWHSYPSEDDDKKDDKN
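Compound inhibition of the preformed complex between 50 nM HP1-beta and 50 nM biotinylated H3K9me3 peptide was read by AlphaScreen. Buffer was PBS pH 7.4 with 0.01% Tween-20. Incubations ran 30 min at room temperature, with 10 ug/mL donor/acceptor beads.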
BAZ2B inh: inhibitors of human BAZ2B bromodomain; Q9UIF8; AlphaScreen BAZ2B-H3K14Ac peptide displacement; Potency, µM (titrated, usually from 114 µM), without a hit: at the highest dose activity change, negative = inhibition, actives largely listed as inhibitors; actives 4.4% (n = 360,000); further: on the % scale 0 is the no-effect control and ±100 the full control effect; nearly all actives have a fitted effect of over 60% in size
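Inhibition is scored as reduced AlphaScreen emission. The BAZ2B/b-H3(5-23)K14Ac complex (50 nM each) in PBS pH 7.4, 0.01% Tween-20 meets compound (up to 110 uM) for 30 min at RT before bead addition.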
G9a block: inhibitors of human histone lysine methyltransferase G9a | Q96KQ7 | G9a H3K9 monomethylation, AlphaScreen, 2 h | Potency, µM (series often up to 102 µM), inactives show top-dose activity, negative = inhibition, most hits filed as inhibitors | actives 8.8% (n = 350,000) | AID 504332; further: on the % scale 0 is the no-effect control and ±100 the full control effect; nearly all actives have a fitted effect of over 75% in size
Target sequence (Q96KQ7 913-1193 limits assumed): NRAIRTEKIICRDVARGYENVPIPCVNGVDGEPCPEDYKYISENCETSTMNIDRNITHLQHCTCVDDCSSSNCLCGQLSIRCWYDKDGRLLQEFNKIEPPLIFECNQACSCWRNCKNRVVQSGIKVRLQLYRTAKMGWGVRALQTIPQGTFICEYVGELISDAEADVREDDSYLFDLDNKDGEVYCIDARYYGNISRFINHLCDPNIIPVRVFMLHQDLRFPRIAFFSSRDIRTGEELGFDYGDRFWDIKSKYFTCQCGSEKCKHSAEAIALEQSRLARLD
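Enzyme 20 nM + cpd, 15 min RT; add b-H3K9 pep 500 nM / SAM 20 uM; 2 h RT; anti-H3K9me1 Ab 0.5 ug/mL + SA donor / anti-rabbit acceptor beads 20 ug/mL each, 10 min; AlphaScreen read.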
L3MBTL1 block: blocks human L3MBTL1 | Q9Y468 | AlphaScreen L3MBTL1–H3K9me1 peptide binding | Potency, µM (doses to about 57.1 µM), for the others: at the top dose activity, negative = inhibition, hits mostly inhibitors | actives 0.66% (n = 230,000) | AID 485360; further: on the % scale 0 is the no-effect control and ±100 the full control effect; nearly all actives have a fitted effect of over 60% in size
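L3MBTL1 50 nM + b-AHA-H3(1-15)K9me1 75 nM, 30 min RT; compound added, 30 min RT; streptavidin donor/Ni-chelate acceptor beads 10 ug/mL each final, 30 min RT dark; AlphaScreen read.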
GLS inh: glutaminase GLS (human) inhibition. Potency, µM (highest dose often 45.5 µM), inactives show at the highest dose activity change, negative = inhibition, hits mostly inhibitors. GLS enzymatic activity, qHTS titration. O94925. actives 0.21% (n = 410,000). AID 624170; further: on the % scale 0 is the no-effect control and ±100 the full control effect
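Enzyme dispensed in phosphate buffer (45 mM, pH 8.2, 0.02% Tween-20), compounds pinned in, then 1 mM L-glutamine solution and the glutamate oxidase–HRP–Amplex Red mix added; fluorescence read immediately and again after 30 min at room temperature.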
The depositor's hits bear a star; ? = inconclusive; · = no result shown; ! = not active in a repeat; [ ] = remark or other dose. In the library only some 10% were active in any assay of this set; here they are far more common. The call rests on the fitted dose curve; in most records, active means well fitted curve in the direction sought with a large enough effect; inconclusive means small, poorly fitted or top-dose-only effect, or another doubt; inactive means no such curve, though single readings can be large; an effect the other way counts as inactive or inconclusive. Potency means the concentration at half of the fitted maximal effect.

SMILES	JMJD2A Tudor	HP1b binding inh	BAZ2B inh	G9a block	L3MBTL1 block	GLS inh
Cc1ccc(C(c2sc3nc(-c4ccco4)nn3c2O)N2CCC3(CC2)OCCO3)cc1 (stereo unspecified)	-9%	27%	-23%	-27%[59 µM]	·	2%
CCOC(=O)c1c(-c2ccccc2)csc1NC(=O)c1cc(-c2cccc(OC)c2)on1	6%	-20%	-2%	4µM*	·	-10%
Cc1ccc2cc3c(N)c(C(=O)N4CCOCC4)sc3nc2c1	-21%	41%	2%	28µM*	-5%	-8%
COC(=O)c1ccccc1CSc1nsc(C)c1C#N	84%	48%	87%	16µM*	·	-12%
COc1ccc(-c2csc(C)n2)cc1	-6%	56%	4%	-16%[59 µM]	4%	-2%
CN1CCc2cc3c(c4c2[C@H]1[C@H](O)c1ccccc1-4)OCO3	-25%	17%	-32%	50µM*	-3%	2%
CCc1cccc(OCCCN2C(=O)NC(C)(C)C2=O)c1	11%	27%	-2%	15%	·	·
COc1ccc(S(=O)(=O)N(Cc2ccccc2)c2ccccc2C(=O)Nc2ccccc2C(=O)NCc2ccco2)cc1	-26%	-2%	-6%	-3%	-3%	3%
COc1ccccc1C1C(C#N)=C(N)Oc2cc(C)n(Cc3ccccn3)c(=O)c21 (stereo unspecified)	-16%	23%	?	35µM*	·	13%
CCCSc1nnc(CNC(=O)C23CC4CC(CC(C4)C2)C3)n1Cc1ccccc1	-14%	39%	12%	?	-4%	-3%
CCN(C(=O)COC(=O)c1cc(C)n(-c2ccc(F)cc2)c1C)C1CCS(=O)(=O)C1 (stereo unspecified)	-35%	1%	?	50µM*	-24%	-2%
Cc1nn(-c2ccccc2)c(C)c1NC(=O)COC(=O)c1ccccc1	7%	35%	6%	?	-1%	-8%
CCC1CN(C(=O)Nc2cccc3c2CCCC3)c2cc(C)ccc2O1 (stereo unspecified)	-13%	19%	-12%	-3%[59 µM]	·	2%
CS(=O)(=O)c1ccc(Cl)c(NC(=O)C2CC(=O)N(Cc3ccco3)C2)c1 (stereo unspecified)	-3%	28%	-4%	?	?	6%
O=C(c1ccc(CS(=O)c2ccccc2Cl)o1)N1CCN(c2ccccn2)CC1 (stereo unspecified)	-4%	46%	-15%	89µM*	·	0%
O=C(NCCc1csc2nc(-c3ccccc3F)nn12)C(=O)Nc1cc(F)ccc1F	5%	24%[57 µM]	-2%	2%[59 µM]	·	5%
Cc1ccccc1C(=O)Nc1ccc2c(C#N)c3nc4ccccc4nc3n2c1	-32%	-10%	50µM*	5µM*	?	1%
COC(=O)c1cc(CN2C(=O)c3ccccc3C2=O)c(O)c([N+](=O)[O-])c1	-6%	49%	56µM*	6%	·	0%
COc1ccc(NC(=S)NC2CCCCC2)c(OC)c1	-30%	?	?	50µM*	-12%	-8%
O=C(Nc1ccc2nc(SCC(=O)N3CCOCC3)sc2c1)c1ccc(F)cc1	-12%	32%	-11%	-7%[59 µM]	·	9%
O=[N+]([O-])c1cc2cccnc2c2ncccc12	79µM*	20%	22µM*	·	?	7%
COc1cccc(Nc2nc(NCCO)c3ccccc3n2)c1	-35%	11%	-12%	?	·	14%
O=C(Nc1ccc(N2CCOCC2)cc1)c1cccc(-n2cnnc2)c1	-15%	-11%	-22%	45µM*	·	0%
Oc1ccc(Nc2nc(NCC3CCCO3)c3ccccc3n2)cc1 (stereo unspecified)	?	-21%	?	50µM*	-11%	47%
COc1cccc(NC(=O)CN(C)C(=O)c2cc3c(s2)CCC3)c1	?	-7%	56µM*	19%[0.501 µM]	8.9µM*	-1%
SMILES	JMJD2A Tudor	HP1b binding inh	BAZ2B inh	G9a block	L3MBTL1 block	GLS inh
COc1ccccc1CN(C)C(=O)COC(=O)c1cc(C)oc1C	-14%	13%	-3%	45µM*	-5%	7%
S=C(NN=C1CCCCCC1)Nc1ccc(Cl)cc1	100µM*	-18%	-2%	28µM*	·	10%
COC(=O)c1cc(S(=O)(=O)N2CCN(c3ccc(C)cc3C)CC2)cn1C	-26%	-21%	-10%	-22%[59 µM]	·	4%
O=C(c1ccc2nc(-c3ccco3)c(-c3ccco3)nc2c1)N1CCN(c2ncccn2)CC1	89µM*	7%	?	35µM*	-19%	-9%
CN1CCCC(OC(=O)COc2ccccc2)C1 (stereo unspecified)	-5%	11%	-4%	50µM*	3%	12%
COC(=O)C1=C(C)NC(C)=C(C(=O)O[C@@H]2CCCN(Cc3ccccc3)C2)[C@@H]1c1cccc([N+](=O)[O-])c1	45µM*	?	·	·	·	9%
CCCCNc1c([N+](=O)[O-])cc(C)cc1[N+](=O)[O-]	18µM*	16µM*	32µM*	40µM*	?	-1%
COc1ccccc1CNC(=O)c1ccc(N2CCCC2)c(NC(=O)NCc2ccc(F)cc2)c1	-5%	67%	18%	32%[59 µM]	·	8%
CCc1cc(CNC(=O)CC2C(=O)NCCN2Cc2cccc(OC)c2)on1 (stereo unspecified)	-2%	33%	-14%	56µM*	7%	2%
Cc1ncc(CO)c(/C=N/NC(=S)Nc2cccc(Cl)c2)c1O	56µM*	?	13µM*	?	14µM*	-1%
CC(=O)c1ccc(OC(=O)c2nc(-c3ccccc3)oc2C)cc1	-29%	26%	?	56µM*	·	0%
O=c1c2sccc2[nH]c(=S)n1Cc1ccccc1	-23%	27%	10%	10µM*	-2%	-21%
CCOC(=O)N1CCc2c(sc3c2c(=O)n(-c2ccc(CC)cc2)c(=O)n3Cc2ccc(F)cc2Cl)C1	-3%	30%	-2%	6%[59 µM]	·	5%
CCOc1ccc2nc3sc(C(=O)N4CCN(C)CC4)c(N)c3cc2c1	?	37%	-37%	?	·	-8%
COc1cccc(CN(C(=O)c2oc3cc(C)ccc3c2C)C2CCS(=O)(=O)C2)c1 (stereo unspecified)	-17%	25%	-24%	-22%[59 µM]	·	0%
O=C(CSc1ncn(-c2ccccc2)n1)Nc1ccc2c(c1)OCO2	89µM*	12%	-1%	?	0%	9%
CC1(C)C2CCC(C2)C1(C)NC(=O)CNCC1CCCCC1 (stereo unspecified)	?	?	·	5.6µM*	-3%	-2%
O=C(c1ccc(Cl)c(S(=O)(=O)N2CCOCC2)c1)N(Cc1nnc(-c2ccccc2Cl)o1)C1CC1	-19%	20%	-5%	-11%	-3%	0%
Cc1c(O)ccc2c(CN3CCN(Cc4ccccc4)CC3)cc(=O)oc12	-22%	25%	2%	-13%	·	24%
Cc1[nH]c2ccccc2c1CN1CCN(c2ccccn2)CC1	-20%	14%	-26%	?	-14%	-4%

Screening data deposited in PubChem BioAssay by National Center for Advancing Translational Sciences (NCATS).
